Among the test systems are CDK8; CDK9; CDKL1; CDKL2; CDKL3; CDKL5; CHEK1; CHEK2; CIT; CLK1; CLK2; CLK3; CLK4; CSF1R-autoinhibited; CSF1R; CSK; CSNK1A1L; CSNK1A1; CSNK1D; CSNK1E.
What all share (conditions): concentration: 1 μM, replicates: in singlicate; n = 1
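Also: KINOMEscan kinase panel screen.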

Regarding `Cc1ccc(O)cc1Nc1ccnc2cc(-c3ccc(CN4CCCCC4)o3)ccc12` [GW557777], the “%Inh” value stood at 0% in the test on CDK8; 0% with CDK9; 7% with CDKL1; 0% with CDKL2; 5% with CDKL3; 0% in the test on CDKL5. Moreover, the “%Inh” value in the test on CHEK1 is on record as 13%; in the test with CHEK2, 0%; with CIT, 40%; in the test on CLK1, 24%; with CLK2, 0%; in the test with CLK3 it was 0%. Besides, the “%Inh” value in the test with CLK4 is listed as 0%; in the test on CSF1R-autoinhibited it was 0%; with CSF1R, 96.7%; in the test on CSK, 82%; with CSNK1A1L, 44%; with CSNK1A1, 84%. In addition, the “%Inh” value is 27% in the test on CSNK1D and 34% in the test on CSNK1E.
Take `Cc1nn2c(=O)cc(N3CCO[C@H](C)C3)nc2n1Cc1cccc(Cl)c1Cl` [GSK2373693]: the “%Inh” value in the test with CDK8 is 0%; in the test on CDK9, 2%; in the test on CDKL1, 1%; with CDKL2, 11%; in the test on CDKL3, 0%; in the test on CDKL5, 0%. Besides, the “%Inh” value in the test on CHEK1 worked out at 26%; in the test on CHEK2 it was 0%; in the test on CIT it was 21%; in the test on CLK1, 55%; in the test on CLK2, 31%; in the test on CLK3 it was 4%. For the same molecule, the “%Inh” value worked out at 59% in the test with CLK4; 0% in the test with CSF1R-autoinhibited; 6% in the test with CSF1R; 56% in the test with CSK; 0% with CSNK1A1L; 16% in the test on CSNK1A1. In addition, the “%Inh” value with CSNK1D is 69%; in the test with CSNK1E, 25%.
For `c1ccc(Oc2ccc(Nc3ccnc4cc(-c5ccc(CN6CCCCC6)o5)ccc34)cc2)nc1` [GW567143], the “%Inh” value is given as 14% in the test on CDK8; 0% in the test on CDK9; 0% with CDKL1; 12% with CDKL2; 0% in the test with CDKL3; 19% with CDKL5. Moreover, the “%Inh” value is 0% in the test with CHEK1; 74% in the test on CHEK2; 6% in the test on CIT; 1% with CLK1; 0% in the test with CLK2; 0% in the test on CLK3. Moreover, the “%Inh” value is recorded as 6% with CLK4; 0% in the test on CSF1R-autoinhibited; 54% with CSF1R; 71% in the test on CSK; 12% in the test with CSNK1A1L; 1% in the test with CSNK1A1. For the same molecule, the figures for the “%Inh” value in the test on CSNK1D and in the test on CSNK1E were 10% and 13%, respectively.
With `COc1cccc(NC(=O)NCCNc2ccnc(Nc3ccc(F)cc3)n2)c1` [GSK1379879], the “%Inh” value is on record as 27% in the test with CDK8; 0% with CDK9; 0% in the test with CDKL1; 15% in the test on CDKL2; 0% in the test with CDKL3; 0% in the test with CDKL5. Besides, the “%Inh” value was 0% in the test with CHEK1; 0% with CHEK2; 6% with CIT; 17% in the test with CLK1; 0% in the test with CLK2; 0% in the test on CLK3. For the same molecule, the “%Inh” value is listed as 20% in the test with CLK4; 20% in the test on CSF1R-autoinhibited; 11% in the test with CSF1R; 0% with CSK; 0% in the test with CSNK1A1L; 0% in the test with CSNK1A1. The “%Inh” value in the test on CSNK1D and with CSNK1E was 0% throughout.
Consider `COc1ccc(C2=C(Nc3cccc(O)c3)C(=O)NC2=O)cc1` [SB-390766], for which the “%Inh” value in the test with CDK8 is 0%; in the test with CDK9, 0%; in the test on CDKL1, 0%; in the test on CDKL2 it was 7%; with CDKL3 it was 32%; with CDKL5, 3%. For the same molecule, the “%Inh” value stood at 2% in the test on CHEK1; 0% in the test on CHEK2; 4% in the test with CIT; 86% in the test with CLK1; 84% in the test on CLK2; 22% with CLK3. Further, the “%Inh” value in the test with CLK4 worked out at 85%; in the test with CSF1R-autoinhibited it was 0%; in the test on CSF1R, 0%; with CSK, 15%; with CSNK1A1L it was 7%; with CSNK1A1, 0%. Also, the “%Inh” value came to 94% with CSNK1D and 20% with CSNK1E.
For `N#Cc1cnc2cc(-c3cnc(CNCCN4CCOCC4)s3)ccc2c1Nc1ccc(Oc2ccccc2)cc1` [GW664114], the “%Inh” value in the test on CDK8 was found to be 10%; in the test with CDK9 it was 0%; in the test with CDKL1, 0%; in the test with CDKL2, 61%; in the test on CDKL3, 0%; in the test with CDKL5, 29%. For the same molecule, the “%Inh” value in the test with CHEK1 was 0%; with CHEK2, 82%; with CIT it was 22%; in the test on CLK1, 40%; in the test on CLK2, 0%; in the test on CLK3 it was 0%. In addition, the “%Inh” value was 95.2% in the test with CLK4; 17% in the test with CSF1R-autoinhibited; 19% in the test with CSF1R; 96.7% in the test with CSK; 7% in the test on CSNK1A1L; 0% in the test on CSNK1A1. For the same molecule, the “%Inh” value in the test with CSNK1D is 0%; with CSNK1E, 39%.
For the molecule `COc1ccc(C)c(Nc2ccnc(Nc3ccc(-c4cnc[nH]4)cc3)n2)c1.Cl` [GW784041], the “%Inh” value with CDK8 came to 35%; with CDK9, 0%; with CDKL1, 44%; with CDKL2, 0%; in the test on CDKL3, 0%; in the test with CDKL5, 1%. Also, the “%Inh” value is recorded as 0% in the test on CHEK1; 0% in the test with CHEK2; 0% with CIT; 18% in the test with CLK1; 0% with CLK2; 7% in the test on CLK3. For the same molecule, the “%Inh” value stood at 13% with CLK4; 0% with CSF1R-autoinhibited; 67% in the test on CSF1R; 9% with CSK; 2% with CSNK1A1L; 21% in the test with CSNK1A1. Moreover, the “%Inh” value was found to be 16% in the test on CSNK1D and 27% with CSNK1E.
As to `CN(C)CCOc1ccc(-c2cc(-c3ccc(Cl)c(O)c3)c(-c3ccncc3)[nH]2)cc1.Cl.Cl` [SB-684387], the “%Inh” value in the test with CDK8 is recorded as 38%; in the test on CDK9, 18%; in the test with CDKL1, 28%; in the test with CDKL2, 39%; with CDKL3 it was 0%; in the test on CDKL5 it was 0%. Besides, the “%Inh” value was found to be 7% in the test on CHEK1; 33% in the test with CHEK2; 90.8% with CIT; 32% with CLK1; 1% with CLK2; 5% in the test on CLK3. Besides, the “%Inh” value with CLK4 came out at 3%; in the test on CSF1R-autoinhibited, 30%; in the test with CSF1R, 5%; with CSK it was 7%; in the test on CSNK1A1L, 2%; with CSNK1A1, 23%. Moreover, the “%Inh” value in the test on CSNK1D was found to be 77%; with CSNK1E it was 94.6%.
As for `CCNC(=O)/C=C/c1n[nH]c2cc(Sc3ccccc3C(=O)NC)ccc12`, the “%Inh” value turned out to be 20% in the test on CDK8; 13% in the test on CDK9; 17% in the test with CDKL1; 26% in the test with CDKL2; 17% with CDKL3; 15% with CDKL5. Also, the “%Inh” value with CHEK1 was 0%; in the test with CHEK2, 0%; in the test on CIT, 0%; in the test on CLK1, 17%; in the test on CLK2 it was 0%; in the test with CLK3, 14%. Besides, the “%Inh” value turned out to be 3% in the test with CLK4; 36% in the test on CSF1R-autoinhibited; 99.8% in the test on CSF1R; 3% in the test with CSK; 0% with CSNK1A1L; 21% in the test with CSNK1A1. The “%Inh” value is listed as 0% in the test with CSNK1D and 18% in the test with CSNK1E.
Take `Cc1ccc(NC(=O)c2ccnc(N3CCCCC3)c2)cc1-c1ccc(C(=O)NCC2CC2)cc1` [GW775610]: the “%Inh” value with CDK8 is recorded as 39%; in the test with CDK9, 1%; in the test with CDKL1, 9%; in the test with CDKL2, 33%; in the test on CDKL3 it was 0%; in the test with CDKL5, 75%. The “%Inh” value in the test with CHEK1 came out at 0%; in the test on CHEK2, 39%; with CIT, 38%; in the test with CLK1, 11%; in the test with CLK2, 0%; in the test with CLK3, 0%. Further, the “%Inh” value was found to be 0% with CLK4; 5% in the test on CSF1R-autoinhibited; 23% in the test on CSF1R; 0% in the test with CSK; 20% with CSNK1A1L; 1% in the test with CSNK1A1. Moreover, the “%Inh” value in the test with CSNK1D and with CSNK1E was 0% throughout.

(Values after publication PMC5540273 (PLoS ONE, 2017).)
